Data as given in PubChem BioAssay AID1159580 (chemical genetic matrix, 2015).
In all, about 5,500 compounds went through this assay and about 2,000 (36%) were called active. Not shown: some 18% with an inconclusive outcome. This is one part of the list. Values without a mark were called inactive. Cut-off read from the data, not from the text of the source: active = normalized growth mostly below about 0.91 (no sharp cut-off); inconclusive = no clear call, values can overlap the other calls; inactive = mostly above about 0.92.

Assay: chemical genetic growth profiling, strain panel (AID 1159580);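 note: tested at 20 µM; growth read once vehicle control cultures reached saturation at 30 °C; 1 = growth at the plate median or of vehicle wells; lower values mean less growth of the strain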
Conditions: growth OD

SMILES: N[C@H](Cc1cc(I)c(Oc2ccc(O)c(I)c2)c(I)c1)C(=O)O
- normalized growth (S. cerevisiae deletion strains, locus YJR075W, strain HOC1, hits give low values): 1
- normalized growth (S. cerevisiae deletion strains, locus YKL009W, strain mrt4, hits give low values): 1.03
- normalized growth (S. cerevisiae deletion strains, locus YKL068W, hits give low values): 0.998
- normalized growth (S. cerevisiae deletion strains, locus YKL085W, strain MDH1 (second series), hits give low values): 0.991
- normalized growth (S. cerevisiae deletion strains, locus YKL085W, strain MDH1, hits give low values): 0.991
- normalized growth (S. cerevisiae deletion strains, locus YKL160W, strain elf1, hits give low values): 0.965
- normalized growth (S. cerevisiae deletion strains, locus YKL190W, strain CNB1, hits give low values): 1.01
- normalized growth (S. cerevisiae deletion strains, locus YKR001C, strain vps1, hits give low values): 0.862 (active)
- normalized growth (S. cerevisiae deletion strains, locus YKR026C, strain gcn3, hits give low values): 0.999
- normalized growth (S. cerevisiae deletion strains, locus YKR091W, strain srl3, hits give low values): 0.998
- normalized growth (S. cerevisiae deletion strains, locus YLL001W, strain dnm1, hits give low values): 0.989
- normalized growth (S. cerevisiae deletion strains, locus YLL026W, hits give low values): 1
- normalized growth (S. cerevisiae deletion strains, locus YLL041C, strain sdh2, hits give low values): 1
- normalized growth (S. cerevisiae deletion strains, locus YLR027C, strain aat2, hits give low values): 0.968
- normalized growth (S. cerevisiae deletion strains, locus YLR039C, strain RIC1, hits give low values): 0.964
- normalized growth (S. cerevisiae deletion strains, locus YLR058C, strain SHM2, hits give low values): 1.01
- normalized growth (S. cerevisiae deletion strains, locus YLR102C, strain apc9, hits give low values): 0.996
- normalized growth (S. cerevisiae deletion strains, locus YLR113W, strain HOG1, hits give low values): 1.04
- normalized growth (S. cerevisiae deletion strains, locus YLR221C, strain rsa3, hits give low values): 0.945
- normalized growth (S. cerevisiae deletion strains, locus YLR258W, strain gsy2, hits give low values): 0.969
- normalized growth (S. cerevisiae deletion strains, locus YLR262C, strain YPT6 (second series), hits give low values): 0.938
- normalized growth (S. cerevisiae deletion strains, locus YLR262C, strain YPT6, hits give low values): 0.953
- normalized growth (S. cerevisiae deletion strains, locus YLR268W, strain sec22, hits give low values): 0.909
- normalized growth (S. cerevisiae deletion strains, locus YLR320W, strain mms22, hits give low values): 0.941
- normalized growth (S. cerevisiae deletion strains, locus YLR330W, strain CHS5, hits give low values): 1.04
- normalized growth (S. cerevisiae deletion strains, locus YLR342W, strain FKS1 (second series), hits give low values): 0.95
- normalized growth (S. cerevisiae deletion strains, locus YLR342W, strain FKS1, hits give low values): 0.994
- normalized growth (S. cerevisiae deletion strains, locus YLR357W, strain rsc2, hits give low values): 1
- normalized growth (S. cerevisiae deletion strains, locus YLR370C, strain arc18, hits give low values): 0.999
- normalized growth (S. cerevisiae deletion strains, locus YLR371W, strain rom2, hits give low values): 0.989
- normalized growth (S. cerevisiae deletion strains, locus YLR384C, strain iki3, hits give low values): 0.993
- normalized growth (S. cerevisiae deletion strains, locus YLR418C, strain cdc73, hits give low values): 0.77 (active)
- normalized growth (S. cerevisiae deletion strains, locus YML016C, strain PPZ1, hits give low values): 0.997
- normalized growth (S. cerevisiae deletion strains, locus YML032C, strain rad52, hits give low values): 0.989
- normalized growth (S. cerevisiae deletion strains, locus YML120C, strain ndi1, hits give low values): 0.998
- normalized growth (S. cerevisiae deletion strains, locus YML124C, strain tub3, hits give low values): 0.997
- normalized growth (S. cerevisiae deletion strains, locus YMR058W, strain fet3, hits give low values): 0.988
- normalized growth (S. cerevisiae deletion strains, locus YMR078C, strain ctf18, hits give low values): 1.01
- normalized growth (S. cerevisiae deletion strains, locus YMR125W, strain sto1, hits give low values): 0.989
- normalized growth (S. cerevisiae deletion strains, locus YMR129W, hits give low values): 0.999
- normalized growth (S. cerevisiae deletion strains, locus YMR205C, strain PFK2, hits give low values): 0.88
- normalized growth (S. cerevisiae deletion strains, locus YMR223W, strain ubp8, hits give low values): 0.934
- normalized growth (S. cerevisiae deletion strains, locus YMR231W, strain pep5, hits give low values): 0.999
- normalized growth (S. cerevisiae deletion strains, locus YMR263W, strain SAP30, hits give low values): 1
- normalized growth (S. cerevisiae deletion strains, locus YMR307W, strain GAS1, hits give low values): 0.956
- normalized growth (S. cerevisiae deletion strains, locus YNL067W, strain RPL9B, hits give low values): 1.01
- normalized growth (S. cerevisiae deletion strains, locus YNL071W, strain lat1, hits give low values): 0.627 (active)
- normalized growth (S. cerevisiae deletion strains, locus YNL128W, strain TEP1, hits give low values): 1.01
- normalized growth (S. cerevisiae deletion strains, locus YNL153C, strain GIM3, hits give low values): 0.998
- normalized growth (S. cerevisiae deletion strains, locus YNL183C, strain NPR1, hits give low values): 0.977
- normalized growth (S. cerevisiae deletion strains, locus YNL209W, strain ssb2, hits give low values): 1
- normalized growth (S. cerevisiae deletion strains, locus YNL233W, strain BNI4, hits give low values): 0.961
- normalized growth (S. cerevisiae deletion strains, locus YNL248C, strain rpa49, hits give low values): 0.986
- normalized growth (S. cerevisiae deletion strains, locus YNL250W, strain rad50, hits give low values): 0.988
- normalized growth (S. cerevisiae deletion strains, locus YNL271C, strain bni1, hits give low values): 0.989
- normalized growth (S. cerevisiae deletion strains, locus YNL298W, strain CLA4, hits give low values): 1
- normalized growth (S. cerevisiae deletion strains, locus YNL307C, strain MCK1, hits give low values): 0.613 (active)
- normalized growth (S. cerevisiae deletion strains, locus YNL322C, strain KRE1 (second series), hits give low values): 1.02
- normalized growth (S. cerevisiae deletion strains, locus YNL322C, strain KRE1, hits give low values): 1.01
- normalized growth (S. cerevisiae deletion strains, locus YNR049C, strain mso1, hits give low values): 0.998
- normalized growth (S. cerevisiae deletion strains, locus YNR052C, strain pop2, hits give low values): 0.999
- normalized growth (S. cerevisiae deletion strains, locus YOL006C, strain TOP1, hits give low values): 0.942
- normalized growth (S. cerevisiae deletion strains, locus YOL012C, strain htz1): 0.841
- normalized growth (S. cerevisiae deletion strains, locus YOL147C, strain pex11, hits give low values): 1
- normalized growth (S. cerevisiae deletion strains, locus YOR001W, strain rrp6, hits give low values): 1.01
- normalized growth (S. cerevisiae deletion strains, locus YOR061W, strain CKA2, hits give low values): 0.994
- normalized growth (S. cerevisiae deletion strains, locus YOR069W, strain VPS5, hits give low values): 1
- normalized growth (S. cerevisiae deletion strains, locus YOR070C, strain gyp1, hits give low values): 0.992
- normalized growth (S. cerevisiae deletion strains, locus YOR080W, strain dia2, hits give low values): 0.987
- normalized growth (S. cerevisiae deletion strains, locus YOR083W, strain WHI5, hits give low values): 0.965
- normalized growth (S. cerevisiae deletion strains, locus YOR106W, strain vam3, hits give low values): 0.935
- normalized growth (S. cerevisiae deletion strains, locus YOR136W, strain idh2, hits give low values): 0.97
- normalized growth (S. cerevisiae deletion strains, locus YOR144C, strain elg1, hits give low values): 0.994
- normalized growth (S. cerevisiae deletion strains, locus YOR184W, strain ser1, hits give low values): 0.889
- normalized growth (S. cerevisiae deletion strains, locus YOR231W, strain MKK1, hits give low values): 1.03
- normalized growth (S. cerevisiae deletion strains, locus YOR265W, strain rbl2, hits give low values): 0.993
- normalized growth (S. cerevisiae deletion strains, locus YOR270C, strain vph1, hits give low values): 0.953
- normalized growth (S. cerevisiae deletion strains, locus YOR290C, strain snf2, hits give low values): 0.983
- normalized growth (S. cerevisiae deletion strains, locus YOR316C, strain cot1, hits give low values): 1
- normalized growth (S. cerevisiae deletion strains, locus YPL051W, strain arl3, hits give low values): 0.95
- normalized growth (S. cerevisiae deletion strains, locus YPL055C, strain LGE1, hits give low values): 1
- normalized growth (S. cerevisiae deletion strains, locus YPL078C, strain atp4, hits give low values): 0.968
- normalized growth (S. cerevisiae deletion strains, locus YPL106C, strain sse1, hits give low values): 0.96
- normalized growth (S. cerevisiae deletion strains, locus YPL240C, strain hsp82, hits give low values): 0.982
- normalized growth (S. cerevisiae deletion strains, locus YPL241C, strain CIN2, hits give low values): 1.01
- normalized growth (S. cerevisiae deletion strains, locus YPL256C, strain CLN2, hits give low values): 1.05
- normalized growth (S. cerevisiae deletion strains, locus YPR119W, strain clb2, hits give low values): 0.998
- normalized growth (S. cerevisiae deletion strains, locus YPR141C, strain kar3, hits give low values): 1.01
- normalized growth (S. cerevisiae deletion strains, locus YPR163C, strain tif3, hits give low values): 0.909 (active)
- normalized growth (S. cerevisiae deletion strains, locus YPR167C, strain met16, hits give low values): 1.01
- normalized growth (S. cerevisiae deletion strains, strain wtn01, hits give low values): 0.955
- normalized growth (S. cerevisiae strains, strain wild type, hits give low values): 1
